Out of some 260,000 compounds screened, about 1,500 (0.58%) were called active. Roughly 5% stayed inconclusive and do not appear here.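 How the source made its calls: active means inhibition above a set limit at one or more doses, reproduced on every date tested; inconclusive means results disagree between test dates, or hit never tested in dose response; inactive means the rest.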 These entries were drawn from the full list. Results with a measured potency or affinity are listed apart.
What follows are molecules tested against Virion infectivity factor (Human immunodeficiency virus type 1 group M subtype B (isolate BH10)) + Virion infectivity factor (Human immunodeficiency virus type 1 group M subtype B (isolate BRU/LAI)) + Virion infectivity factor (Human immunodeficiency virus type 1 group M subtype B (isolate PCV12)) + Virion infectivity factor (Human immunodeficiency virus type 1 group M subtype B (isolate HXB2)) + DNA dC->dU-editing enzyme APOBEC-3G (Homo sapiens) (UniProt P69720+P69721+P69722+P69723+Q9HC16) (assay: inhibitors of Vif binding to APOBEC3G peptide, primary screen, biochemical, TR-FRET, GST-Vif 1-94, biotin-A3G peptide, dose response retest (AID 1117319;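 further: Vif residues 1-94 fused to GST binding biotinylated APOBEC3G peptide 110-148; 0% = full assay without inhibitor and 100% = GST in place of GST-Vif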)). Details: stronger effect = higher value.

SMILES	inhibition
Cc1c(CNCCc2ccccc2Cl)c(C(=O)O)c(C)n1-c1ccccc1	-7.23% (inactive)
Cc1ccc(C(=O)NC(=S)Nc2cccc(-c3nc4ccccc4s3)c2)cc1	9.8% (inactive)
CSCCC(NS(=O)(=O)c1ccccc1F)C(=O)NCC(C)(C)N1CCOCC1 (stereo not given)	1.29% (inactive)
O=C(OCc1nc2ccsc2c(=O)[nH]1)c1ccc(Cl)s1	11.9% (inactive)
CCCCN(C(=O)C(C)(C)Oc1ccc(Cl)cc1)c1c(N)n(CCC)c(=O)[nH]c1=O	-3.39% (inactive)
CC(C)CN(CC(C)C)C(=O)Nc1cccc([N+](=O)[O-])c1	0.14% (inactive)
CCC(C)NC(=O)CSc1nnc(-c2cc(OC)c(OC)c(OC)c2)c(-c2cc(OC)c(OC)c(OC)c2)n1 (stereo not given)	2.7% (inactive)
NC(=O)NC(=O)CN1C(=O)NC2(CCOc3ccccc32)C1=O (stereo not given)	5.28% (inactive)
N=C1C(c2ccccc2)=C(O)CN1c1cccc(O)c1	10.9% (inactive)
O=C1CSc2ccc(C(=O)O)cc2N1	10.3% (inactive)
COC(=O)c1ccc(C2Nc3ccc(/C(C)=N/NC(=O)C(OC)c4ccccc4)cc3C3C=CCC32)cc1 (stereo not given)	11.3% (inactive)
Cc1ccc2c(c1)[C@H]1OCC[C@H]1[C@@H](c1ccncc1)N2	27.8% (inactive)
CC1Cc2cc(C(=O)O)ccc2O1 (stereo not given)	-3.49% (inactive)
CCc1ccc2oc(=O)cc(CN3CCN(CCO)CC3)c2c1	4.78% (inactive)
CC/C(=N\Nc1ccc([N+](=O)[O-])cc1[N+](=O)[O-])c1ccc(O)cc1	-6.92% (inactive)
COc1cccc(-c2nnc3sc(-c4ccccn4)nn23)c1	-11.4% (inactive)
COc1ccc(-c2nn3c(-c4ccccn4)nnc3s2)cc1OC	12.7% (inactive)
COC(=O)c1cc(C)ccc1/C=C1/Cc2c(C)cc(C)cc2C1=O	-4.06% (inactive)
CC1CC1C(=O)OCC(=O)Nc1ncc(Cl)cc1Cl (stereo not given)	6.04% (inactive)
CCCc1cc(=O)n2[nH]c(C)c(-c3ccccc3OC)c2n1	-0.45% (inactive)
CCc1cc(=O)n2[nH]c(C)c(-c3ccc(OC)cc3)c2n1	-3.08% (inactive)
COc1ccc(S(=O)(=O)N2CCC(C(=O)NCCC(=O)NCc3cccnc3)CC2)cc1	-0.14% (inactive)
Cc1noc(C)c1CCC(=O)Nc1cc(C(=O)O)ccc1Cl	4.29% (inactive)
Cc1ccc(NC(=O)CN2C(=O)N/C(=C/c3ccc(C)o3)C2=O)cc1	30.9% (inactive)

SMILES	inhibition
Cc1ccc(NC(=O)CN2C(=O)N/C(=C/c3ccc4c(c3)OCCO4)C2=O)cc1	-0.54% (inactive)
CCCC1=NN2C(=N)/C(=C\c3cc(C)n(-c4cccc(C)c4)c3C)C(=O)N=C2S1	-10.2% (inactive)
N=C1/C(=C\c2ccc(SCc3ccccc3)o2)C(=O)N=C2SC(CC(=O)N3CCOCC3)=NN12	18.9% (inactive)
N=C1/C(=C\c2ccc(SCc3ccccc3)o2)C(=O)N=C2SC=NN12	1.67% (inactive)
N=C1/C(=C\c2ccc(OC(=O)c3ccco3)cc2)C(=O)N=C2SC=NN12	2.2% (inactive)
CC1=NN2C(=N)/C(=C\c3ccc(SCc4ccccc4)o3)C(=O)N=C2S1	26.3% (inactive)
CCC1=NN2C(=N)/C(=C\c3cccn3-c3ccc(Cl)cc3)C(=O)N=C2S1	0.75% (inactive)
CCC1=NN2C(=N)/C(=C\c3cccn3-c3ccc(C)c(C)c3)C(=O)N=C2S1	2.9% (inactive)
CCC1=NN2C(=N)/C(=C/c3c(C)nn(-c4ccccc4)c3Cl)C(=O)N=C2S1	6.74% (inactive)
CCn1c(C(=O)O)c(S(=O)(=O)c2ccc(Cl)cc2)c2ccccc21	-1.5% (inactive)
Nc1nnc(SCC(=O)OCc2ccccc2)s1	11.6% (inactive)
COc1ccc(CCNC(=O)CN2C(=O)NC(c3ccccc3)(c3ccccc3)C2=O)cc1	2.71% (inactive)
COc1ccc(-c2csc(N(CCc3ccccc3)C(=O)COc3ccccc3)n2)cc1	-2.24% (inactive)
O=C1CC(c2ccccc2)NC(=S)N1 (stereo not given)	0.02% (inactive)
Cc1ccc(/C=c2\sc3n(c2=O)CN(c2cccc(Br)c2)CN=3)o1	27.7% (inactive)
Cc1onc(-c2ccccc2)c1C(=O)N1CCN(c2ccc([N+](=O)[O-])cc2)CC1	-0.35% (inactive)
O=C1N(Cc2cccc(Cl)c2)C[C@@H]2C[C@@H](c3c[nH]c4ccccc34)N3CCC[C@@]123	0.3% (inactive)
Cc1ccc(C(=O)OCC(=O)NCc2ccccc2)cc1S(=O)(=O)N1CCCCC1	-8.21% (inactive)
Cn1c(N2C(=O)CC(Cc3ccccc3)C2=O)nc2ccccc21 (stereo not given)	-1.11% (inactive)
O=C1NC(=S)SC1=Cc1ccccc1Cl	1.68% (inactive)
O=C1NC(=O)C(=Cc2ccco2)S1	-2.41% (inactive)
Cc1sc2ncn(-n3c(C)ccc3C)c(=O)c2c1C	5.69% (inactive)
COc1ccccc1-n1c(CNC(=O)c2ccco2)nnc1SCC(=O)Nc1ccc(F)cc1	-4.03% (inactive)
Cc1nc2[nH]c(=S)[nH]c(=O)c2nc1C	17.2% (inactive)

SMILES	inhibition
O=c1[nH]c(=S)[nH]c2nccnc12	-0.53% (inactive)
COc1cc(C(=O)Nc2c(C)cc(C)cc2C)c([N+](=O)[O-])cc1OC	-0.83% (inactive)
O=C(CCc1nnc(CCCCc2ccccc2)o1)N1CCCC(O)C1 (stereo not given)	20% (inactive)
COc1cc(/C=N/NC(=O)CNc2n[nH]c(=O)[nH]c2=O)ccc1OCc1ccccc1	2.21% (inactive)
O=C(CNc1n[nH]c(=O)[nH]c1=O)N/N=C/c1ccccc1	-4.54% (inactive)
COc1ccc(C(CNC(=O)c2ccc(OCC3CCCO3)cc2)N2CCOCC2)cc1 (stereo not given)	-4.51% (inactive)
CCCn1c(NC(=O)CSCC(=O)Nc2cc(C)on2)nc2ccccc21	-0.74% (inactive)
COc1ccc2nc3ccccc3nc2c1	0.36% (inactive)
COc1ccc2nc3c(nc2c1)CCCC3	-1.28% (inactive)
S=c1nc(-c2ccco2)[nH][nH]1	6.53% (inactive)
CCn1c(-c2ccco2)nc2ccccc21	0.82% (inactive)
c1coc(-c2cnc3ccccc3n2)c1	-5.45% (inactive)
c1coc(Cn2c(-c3ccco3)nc3ccccc32)c1	6.18% (inactive)
c1coc(-c2ncc[nH]2)c1	0.85% (inactive)
c1coc(-c2nc3ccccc3s2)c1	1.82% (inactive)
COc1ccc(N(C(=O)c2ccco2)C(C(=O)NC2CCCC2)c2ccco2)cc1OC (stereo not given)	0.94% (inactive)
COc1ccccc1/C=C/C(=O)OCC(=O)NC(=O)NC1CCCC1	-1.97% (inactive)
CCn1cc(Cl)c(C(=O)Nc2cccc(C(F)(F)F)c2)n1	-0.07% (inactive)
CC1(C)CC(NC(=O)COc2ccc([N+](=O)[O-])cc2)CC(C)(C)N1	-0.99% (inactive)
CC(C(=O)O/N=C(\N)c1cccnc1)c1ccc([N+](=O)[O-])cc1 (stereo not given)	-1.85% (inactive)
COc1cc(/C=C/C(=O)OCC(=O)c2ccc(S(=O)(=O)N3CCCCC3)cc2)cc(OC)c1OC	-29.8% (inactive)
Cc1ccc(OCCSc2nc(NC(C)C)nc(NC(C)C)n2)cc1	-8.83% (inactive)
CC(C)(C)NC(=O)CN1CCN(C(=O)CCl)CC1	-2.69% (inactive)
Cc1oc2ccc(O)c(CN3CCOCC3)c2c1C(C)O (stereo not given)	-6.07% (inactive)

SMILES	inhibition
COCCN1C(=O)CC(NNC(=O)c2ccc(S(=O)(=O)N3CCCC3)cc2)C1=O (stereo not given)	8% (inactive)
CCCC(C)NC(=O)c1ccc(-c2ccccc2)cc1 (stereo not given)	-5.95% (inactive)
Nc1nnc(-c2ccco2)s1	15.6% (inactive)
Nc1nc(-c2ccco2)cs1	-0.78% (inactive)
CCOC(=O)c1cnc(-n2nc(C)cc2C)[nH]c1=O	-8.45% (inactive)
Cc1sc(-c2ccccn2)nc1OC(=O)c1ccc(Cl)c(Cl)c1	-6.3% (inactive)
CC1CCCCC1NC(=O)COC(=O)c1ccc2ccccc2n1 (stereo not given)	-3.73% (inactive)
CN(CCC#N)C(=O)COC(=O)c1nn(-c2ccccc2)c(=O)c2ccccc12	-3.88% (inactive)
O=C(COC(=O)c1c2c(nc3ccccc13)/C(=C/c1cccc([N+](=O)[O-])c1)CCC2)NC1CCS(=O)(=O)C1 (stereo not given)	29.1% (inactive)
CCc1nc2ccccc2c(C(=O)OCC(=O)NC2CCCC2)c1C	4.22% (inactive)
CC1CCCCC1NC(=O)COC(=O)c1c2c(nc3ccccc13)/C(=C\c1ccco1)CC2 (stereo not given)	4.28% (inactive)
CN1CCc2nc3ccccc3c(C(=O)OCC(=O)N(CCC#N)c3ccccc3)c2C1	-5.14% (inactive)
Cc1ccc(N(Cc2ccccc2)C(=O)c2cccc(S(=O)(=O)N3CC(C)OC(C)C3)c2)cc1 (stereo not given)	5.98% (inactive)
CCCCc1nnc(NC(=O)Cc2ccc(S(=O)(=O)N3CCOCC3)s2)s1	-4.48% (inactive)
CCc1ccc(CN(C)C(C)C(=O)NCc2ccccc2)cc1 (stereo not given)	-5.54% (inactive)
CCOC(=O)c1oc2cc(C)cc(C)c2c1C	12.6% (inactive)
C[C@]1(C(=O)NCCN2CCOCC2)C=C[C@@H](Cc2ccccc2)N1C(=O)c1ccccc1	-2.79% (inactive)
N#Cc1cnc(N)c(Br)c1	-0.24% (inactive)
COc1ccc(-n2c(=S)[nH]c3cc(C(=O)NCc4cccnc4)ccc3c2=O)cc1	-1.63% (inactive)
Fc1cccc(F)c1-n1c(CN2CCOCC2)csc1=S	-4.65% (inactive)
C/C(N)=C(/C#N)C(=O)CSc1nnc(Nc2ccccc2C)s1	5.27% (inactive)
C/C(N)=C(/C#N)C(=O)CSc1nnc(Nc2cccc(C)c2)s1	29.1% (inactive)
Cn1c(SCC(=O)NCc2ccc3c(c2)OCO3)nnc1-c1cc2ccccc2cc1O	5.67% (inactive)

From PubChem BioAssay AID1117319 (Southern Research Institute, 2015)
